Inconclusive results are not listed. Unmarked numbers belong to inactive results. Calls of active or inactive are those of the source. Calls follow the shape of the dose curve; as a rule, active = well fitted cell-killing curve with a large enough effect; inconclusive = small, poorly fitted or top-dose-only effect; inactive = flat fitted curve, though single readings scatter.
Assay: Quantitative highthroughput screen to assess conditional lethalithy of P12 Ichikawa cells grown in Human Plasma-Like Medium with dialyzed fetal bovine serum (HPLM+ds) (AID 1963879); also: nearly all actives have a fitted effect of over 35% in size
Conditions: ATP luminescence, 48 h; Potency: viability; series mostly up to 45.8 µM; viability: at the top concentration
Source text: Assay Provider: Jason Cantor Ph.D.
Department of Biochemistry
University of Wisconsin-Madison, Madison, WI, USA
Chemical screening studies have identified drug sensitivities across hundreds of cancer cell lines but most putative therapeutics fail to translate. Discovery and development of drug candidates in models that more accurately reflect nutrient levels in human blood is a major challenge. Here we performed high-throughput screens in conventional versus Human Plasma-Like Medium (HPLM) to identify compounds that were "missed" when screening using the artificial culture condition. Sets of conditional anticancer compounds spanned phases of clinical development and included non-oncology drugs were assessed. […] We also traced conditional phenotypes for several chemotherapeutics to availability of HPLM-specific metabolites and confirmed others for compounds whose reported targets are encoded by nonessential genes. Our findings establish generalizable strategies for exploiting conditional lethality in HPLM to reveal therapeutic candidates and mechanisms of action in cancer cells.
Described herein are the results of each viability screens against three cell lines: NOMO1 (an acute myeloid leukemia cell line); P12-Ichikawa (a T-cell acute lymphoblastic leukemia); and SEM (a B-cell ALL). Each assay was screened using 3 different cell culture media: homemade human plasma-Like medium with 10% dialyzed fetal bovine serum (HPLM+ds); RPMI1640 with 10% untreated FBS and 5mM glucose (RPMI+s); and RPMI1640 with 10% dialyzed fetal bovine serum and 5 mM glucose (RPMI+ds).
PROTOCOL TABLE (as described by Inglese J, Shamu CE and Guy RK. 2007)
SEQUENCE No. (e.g., 1, 2, 3, etc.); […] (e.g., Cells, Incubation, Reagent, etc.); VALUE and DESCRIPTION.
1; Cells; 5 uL; white, solid bottom 1536-well Greiner assay plate.
2; Compounds; 23 nL; Kalypsis pin tool (Wako USA) equipped with a 1536-well pin head to transfer to the assay plates.
3; Incubation; 48 hours; 37C incubation.
4; Reagent; 3 uL; CellTiter Glo (Promega).
5; Incubation; 5 min, room temperature
6; Detection; Luminescence, Viewlux PerkinElmer.
NOTES (numbers refer to Sequence numbers above)
1. Briefly, 5 ul of cell reagent was dispensed using a Multidrop Combi Dispenser. The NOMO1 and SEM cells were plated at 500 cells/well and the P12-Ichikawa line at 1000 cells/well.
2. After seeding the cells, 23 nL of MIPE 4.1 library compounds (in DMSO) were added to each plate using a Kalypsys 1536 Pintool dispenser. Bortezomib at final concentration of […] and DMSO were added to each plate as positive and negative controls respectively. For each screen, MIPE 4.1 compounds were added over an eleven-point concentration range […] in 3-fold dilutions.
3. Each plate was covered with a stainless steel gasketed lid to prevent evaporation and incubated for 48 hour at 37C, 95% relative humidity, and 5% CO2.
4-5. Three microliter CellTilter-GloTM luminescent substrate mix (Promega) reagent was added to the assay plate and incubated at room temperature for 5 min.
6. The luminescence signal was measured using a ViewLux (PerkinElmer) multiplate reader with a 2 second exposure time per plate. Data for each compound were normalized as percent viability such that measurements for DMSO and the empty well controls in each plate were defined as 100% and 0%, respectively.
Potency is read from the fitted curve at half-maximal effect.

Row | Compound | viability [%] | Potency
1 | O=C(c1ccc(C(=O)N2CCC(N3CCCC3)CC2)c(Nc2ccccc2)c1)N1CCC(N2CCCC2)CC1 | 100 | –
2 | Cc1cc(Nc2ncc3c(n2)N(C)C(=O)N(c2cc(NC(=O)c4cccc(C(F)(F)F)c4)ccc2C)C3)n(C)n1 | – | 16.6 µM (active)
3 | CC1(C)OC2=C(C(=O)c3ccccc3C2=O)[C@H](NCc2ccccc2)[C@H]1O | – | 14.8 µM (active)
4 | O=C(NCc1ccncc1)C12C[C@H]3C[C@@H](C1)CC(c1ccc(Cl)cc1)(C3)C2 | – | 11.8 µM (active)
5 | COc1ccc2c(Oc3ccc(NC(=O)c4c(C)n(CC(C)(C)O)n(-c5ccccc5)c4=O)cc3F)ccnc2c1 | 93.6 | –
6 | CN(CC(=O)N(Cc1ccc(C2CCCCC2)cc1)c1ccc(C(=O)O)c(O)c1)S(=O)(=O)c1c(F)c(F)c(F)c(F)c1F | – | 20.9 µM (active)
7 | CC[C@@H]1C(=O)N(C)c2cnc(Nc3ccc(C(=O)NC4CCC(N5CCN(CC6CC6)CC5)CC4)cc3OC)nc2N1C(C)C (stereo not given in full) | – | 0.0332 µM (active)
8 | CCOC(=O)C1=C[C@@H](OC(CC)CC)[C@H](NC(C)=O)[C@@H](N)C1 | 96.7 | –
9 | CCc1cccc(CC)c1NC(=O)N1Cc2[nH]nc(NC(=O)c3ccc(N4CCN(C)CC4)cc3)c2C1 | – | 1.87 µM (active)
10 | COC1CCC(N(C(=O)C2CCC(C)CC2)c2cc(C3=CCCCC3)sc2C(=O)O)CC1 (stereo not given) | – | 18.7 µM (active)
11 | Nc1nccc(-c2ccc3noc(-c4ccc(Cl)cc4)c3c2)n1 | 108 | –
12 | CN(C)CCCN=c1c2ccccc2n(C)c2[nH]c(=O)n(C)c(=O)c12 | – | 26.4 µM (active)
13 | CCN(CC)CCCC(C)Nc1nc(C)cc(Nc2ccc3nc(C)cc(N)c3c2)n1 (stereo not given) | 105 | –
14 | C[C@](N)(Cc1ccc(O)c(O)c1)C(=O)O | 98.5 | –
15 | CC(=O)N(C)C1(c2ccccc2)CCN(CCC[C@]2(c3ccc(Cl)c(Cl)c3)CCCN(C(=O)c3ccccc3)C2)CC1 | – | 2.96 µM (active)
16 | O=c1oc2cc(O)ccc2s1 | 101 | –
17 | CN1[C@H]2CC[C@H]1CC(OC(=O)c1c[nH]c3ccccc13)C2 (stereo not given in full) | 101 | –
18 | CN1C(C(=O)Nc2ccccn2)=C(O)c2sccc2S1(=O)=O | 103 | –
19 | CC(C)c1ccc2c(c1)c(SC(C)(C)C)c(CC(C)(C)C(=O)O)n2Cc1ccc(Cl)cc1 | 105 | –
20 | C=CC(=O)Nc1ccc2ncnc(Nc3ccc(OCc4cccc(F)c4)c(Cl)c3)c2c1 | – | 7.43 µM (active)

Row | Compound | viability [%] | Potency
21 | CN(C)CCCN1c2ccccc2CCc2ccc(Cl)cc21 | 83.1 | –
22 | NS(=O)(=O)c1ccc(NC2=CC(=O)c3ccccc3C2=O)cc1 | 97.7 | –
23 | Cc1ccccc1N1C(=O)c2cc(S(N)(=O)=O)c(Cl)cc2NC1C (stereo not given) | 99.9 | –
24 | CC[C@@H]1C(=O)N(C)c2cnc(Nc3ccc(C(=O)NC4CCN(C)CC4)cc3OC)nc2N1C1CCCC1 | – | 0.0264 µM (active)
25 | CN1CCC(=C2c3ccccc3CC(=O)c3sccc32)CC1 | 87.5 | –
26 | Cc1cc(Cl)ccc1OCCCC(=O)NO | – | 8.33 µM (active)
27 | NC(N)=NC(=O)c1nc(Cl)c(N)nc1N | – | 4.69 µM (active)
28 | O=C(O)CSCC(=O)NC1CCSC1=O (stereo not given) | 101 | –
29 | O=c1n(CCCN2CCN(c3cccc(Cl)c3)CC2)nc2ccccn12 | 104 | –
30 | Cc1ccc(C(=O)Nc2ccc(Oc3cc4cnn(C)c4cc3-c3cn[nH]c3)c(F)c2)c(=O)n1-c1ccc(F)cc1 | – | 6.6 µM (active)
31 | OC(CCN1CCCCC1)(c1ccccc1)C1CC2C=CC1C2 (stereo not given) | 101 | –
32 | CC=C(C(=CC)c1ccc(O)cc1)c1ccc(O)cc1 | 92.4 | –
33 | Cc1cc(-c2nnc3n2CCCCC3)c(C)n1-c1ccccc1 | 94.9 | –
34 | CC(COc1ccccc1)N(CCCl)Cc1ccccc1 (stereo not given) | – | 2.35 µM (active)
35 | Nc1ncnc2c1c(-c1cccc(OCc3ccccc3)c1)cn2C1CC(CN2CCC2)C1 (stereo not given) | 110 | –
36 | Oc1cc2c(cc1O)C1c3ccc(O)c(O)c3OCC1(O)C2 (stereo not given) | 106 | –
37 | CC(=O)N[C@H]1[C@@H]([C@H](O)[C@H](O)CO)OC(C(=O)O)=C[C@@H]1N=C(N)N | 102 | –
38 | O=C(O)[C@H]1O[C@H](Oc2cc3oc(-c4ccccc4)cc(=O)c3c(O)c2O)[C@H](O)[C@@H](O)[C@H]1O | 88.2 | –
39 | O=c1cc(-c2cccc3c2Sc2ccccc2S3)oc(N2CCOCC2)c1 | 98.1 | –
40 | Cc1[nH]c(=O)c(C#N)cc1-c1ccc2nccn2c1 | 102 | –

Source: PubChem BioAssay (NCATS)
